# MPTP inh: inhibitors of mitochondrial permeability transition pore. 360,000 tested, 1.4% active. isolated mouse mitochondria, Ca2+ swelling absorbance, 30 min. inhibition, % at 10 µM. AID 602449;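 active means inhibition of 50% or more, scaled per plate between neutral and stimulator controls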
# Beta apoptosis: blocks beta cell apoptosis. INS-1E cytokine-induced death, ATP luminescence, 48 h; percent of positive-control rescue, neutral wells zero. protection from apoptosis, % (no concentration beside the values). 300,000 tested, 0.8% active;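 active means Every replicate reaches about 75%, or at least half do and their mean reaches it too, limit read from the data; inconclusive means At least half of replicates reach the limit but their mean does not; inactive means Under half of replicates reach the limit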;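 further: higher means more ATP so stronger rescue from cytokine killing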
# Mdm2 MdmX PPI: disrupts the human Mdm2-MdmX interaction. O15151+Q00987. 330,000 tested, 3% active. SaOS-2 split-luciferase Mdm2/MdmX complementation, luminescence. inhibition, % at 8 µM;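 active means inhibition of at least 50% at 8 µM in the primary screen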
# Target sequence (O15151 whole entry, looked up): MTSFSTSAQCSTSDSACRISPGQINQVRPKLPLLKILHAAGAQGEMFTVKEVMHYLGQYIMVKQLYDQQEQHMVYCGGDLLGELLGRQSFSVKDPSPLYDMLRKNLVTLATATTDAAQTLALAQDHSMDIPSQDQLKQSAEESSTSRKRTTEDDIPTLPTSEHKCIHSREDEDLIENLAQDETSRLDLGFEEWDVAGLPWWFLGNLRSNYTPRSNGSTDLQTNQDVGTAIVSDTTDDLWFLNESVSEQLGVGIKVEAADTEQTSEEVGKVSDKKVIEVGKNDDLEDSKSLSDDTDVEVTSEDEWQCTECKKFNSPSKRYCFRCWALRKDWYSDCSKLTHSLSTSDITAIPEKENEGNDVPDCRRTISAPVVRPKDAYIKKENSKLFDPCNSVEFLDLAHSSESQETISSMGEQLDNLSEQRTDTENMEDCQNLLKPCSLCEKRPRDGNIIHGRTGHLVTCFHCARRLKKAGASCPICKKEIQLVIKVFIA
# Target sequence (Q00987 whole entry, looked up): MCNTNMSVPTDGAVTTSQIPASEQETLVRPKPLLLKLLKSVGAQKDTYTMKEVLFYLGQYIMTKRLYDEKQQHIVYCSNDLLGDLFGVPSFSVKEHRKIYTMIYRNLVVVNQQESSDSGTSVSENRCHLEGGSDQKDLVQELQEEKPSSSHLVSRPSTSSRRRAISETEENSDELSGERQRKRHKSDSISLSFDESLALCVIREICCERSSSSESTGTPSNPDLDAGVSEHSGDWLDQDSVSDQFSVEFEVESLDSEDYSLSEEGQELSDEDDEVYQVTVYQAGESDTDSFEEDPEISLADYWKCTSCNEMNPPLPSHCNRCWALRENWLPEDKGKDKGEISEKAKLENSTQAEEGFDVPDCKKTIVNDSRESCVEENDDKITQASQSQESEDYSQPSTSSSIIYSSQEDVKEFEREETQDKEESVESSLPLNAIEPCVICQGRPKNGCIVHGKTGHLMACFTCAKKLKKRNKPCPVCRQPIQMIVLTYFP
# SKKanGAS inh: SKKanGAS growth inhibition; S. pyogenes SKKanGAS, kanamycin growth, BacTiter-Glo, 6 h; inhibition, % at 7.5 µM; 300,000 tested, 1.3% active;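 active means mean replicate score, as percent of positive control median, at least 50; inconclusive means mean below 50 but one replicate at or above 50; inactive means mean and every replicate below 50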;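 further: strain carries kanamycin resistance gene driven by streptokinase promoter and grows in 40 µg/ml kanamycin; loss of luminescence reflects streptokinase promoter inhibition or plain growth inhibition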
# Calb FLC: affects C. albicans growth with fluconazole; C. albicans CaCi-2 (fluconazole-resistant clinical isolate) + fluconazole, Alamar Blue growth, 48 h; growth inhibition, % (test concentration not listed); 300,000 tested, 0.57% active; AID 1979;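 active means growth inhibition above about 58% in most replicates, limit read from the data, passing the limit was not always enough; inconclusive means exactly half the replicates above a set limit; inactive means most replicates below a set limit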;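 further: all wells also contain fluconazole at 8 µg/ml as a sub-toxic cotreatment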
# CSC inhib: blocks cancer stem cells; cancer stem cell-like cells viability, luminescence; inhibition, % at 7.5 µM; 300,000 tested, 1.1% active; in the data active means inhibition above about 75%; inconclusive means no clear call, values can overlap the other calls; tested in HMLE shEcad cells
# Mdm2 MdmX conf: human Mdm2/MdmX binding inhibition, confirmed | shares compounds with Mdm2 MdmX PPI | luminescent assay | inhibition, % at 8 µM | 10,000 tested, 55% active | AID 489028; in the data active means inhibition above about 40%
# FLuc counter: full-length luciferase inhibition in Mdm2/MdmX counter-screen; shares compounds with Mdm2 MdmX PPI; SaOS-2 full-length luciferase counterscreen, luminescence; inhibition, % at 8 µM; 6,200 tested, 77% active; AID 504607;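 active means mean inhibition at 8 µM reaching about 37%, which flags the compound as non-specific, limit read from the data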;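 further: p53-null SaOS-2 cells with luciferase driven by a doxycycline-inducible promoter; compound on cells about two nights before reading with doxycycline added after day one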
# A number is an active result; – = inactive; ? = inconclusive; · = no result shown. Shown are actives, neighbours in structure and some others; about 5.4% of the full set was active somewhere.
SMILES,MPTP inh,Beta apoptosis,Mdm2 MdmX PPI,SKKanGAS inh,Calb FLC,CSC inhib,Mdm2 MdmX conf,FLuc counter
Cc1ccc(Nc2nnc(SCC(=O)Nc3ncc(S(=O)(=O)c4ccc([N+](=O)[O-])cc4)s3)s2)cc1,–,–,62.1,–,–,·,–,·
Cc1cc(C)c2c(n1)sc1c(N3CCCCC3)ncnc12,–,–,–,–,–,–,·,·
CCCCc1ccc(NC(=S)NCCc2ccc(S(N)(=O)=O)cc2)cc1,–,–,–,–,–,–,·,·
O=C(Nc1nc(-c2ccc(S(=O)(=O)N3CCOCC3)cc2)cs1)c1ccccc1,–,–,–,–,–,–,·,·
COC(=O)[C@@]1(Cc2ccc(OC)cc2)[C@@H]2C(=CC(=O)[C@H]2CC(=O)C(=O)N2CCCC2)CN1C(=O)c1ccccc1,–,–,69,·,·,–,–,·
CCCCn1cnc2c1c(=O)n(CC(=O)c1cc(C)n(C)c1C)c(=O)n2CC(C)C,–,–,–,–,–,–,·,·
COc1cc(-c2noc(C)c2-c2ccc(N(C)C)nc2)cc(OC)c1OC,–,–,86,–,–,–,79,88
COc1ccc(NC(=O)CN(C)CC(=O)NCC2CCCCC2)cc1,–,·,–,·,·,·,·,·
CC(C)(C)NC(=O)C(c1ccc(O)cc1)N(Cc1ccco1)C(=O)Cn1nnc(-c2cccs2)n1 (configuration not stated),–,–,–,–,–,–,·,·
COc1ccc(-c2csc3ncnc(NCCN4CCOCC4)c23)cc1,–,–,61,–,–,–,65,36
CCCN(CCC)CCCNC(=S)Nc1ccc2nc(N3CCN(C)CC3)cc(C)c2c1,–,–,–,–,–,–,·,·
Cc1[nH]c2ccccc2c1/C=N/NC(=O)c1cc(-c2ccncc2)nc2ccccc12,–,–,59,–,–,–,69,52
COc1cc(-c2noc(C)c2/C=C/c2cccc([N+](=O)[O-])c2)cc(OC)c1OC,–,–,79,–,–,–,75,84
COc1ccccc1NC(=O)Nc1nc(CC(=O)N2CCN(c3ccccc3)CC2)cs1,–,–,–,–,–,–,·,·
Cc1c(NC(=O)C2CCCCC2)cc(C(=O)N2CCOCC2)cc1[N+](=O)[O-],–,–,–,–,–,–,·,·
CN(C)c1ccc(NC2=C(Cl)C(=O)c3ccccc3C2=O)cc1,–,–,100.3,·,·,147.1,98.8,–
Cc1ccc(NC(=O)CCc2c[nH]c3ccccc23)nc1,–,·,83.4,–,–,·,73.0,51.5
CCOc1c(Cl)cc(C(=O)Nc2ccccc2C(=O)O)cc1Cl,–,–,–,–,?,–,·,·
COc1ccc(-c2sc3cc(OC)c(OC)cc3c2C#CC(C)(C)O)cc1,–,–,–,·,·,–,·,·
O=[N+]([O-])c1ccc(CS(=O)(=O)c2ccc(Cl)cc2)cc1,–,–,·,–,–,–,·,·
COc1ccc(NS(=O)(=O)c2cccc(C(=O)NNC(=O)c3ccccc3O)c2)cc1,–,–,53,–,–,–,56,58
Cc1ccccc1C(=O)N1CCN(c2ccc(NC(=S)NC(=O)c3cccs3)cc2)CC1,–,–,53,–,–,–,–,75
CCN1CCN(CCCNC(=O)c2ccc3c(c2)N(Cc2ccc(C)cc2)CCS3)CC1,–,–,51.0,–,–,–,–,·
Cn1c(C(=O)NCCCN2CCN(c3ccccc3F)CC2)cc2c(=O)n(C)c3ccccc3c21,–,–,58.2,–,–,–,–,·
C=CCN1C(=O)C(O)(CC(=O)c2ccccc2)c2ccccc21 (configuration not stated),–,–,–,–,–,–,·,·
SMILES,MPTP inh,Beta apoptosis,Mdm2 MdmX PPI,SKKanGAS inh,Calb FLC,CSC inhib,Mdm2 MdmX conf,FLuc counter
COc1ccc(CNC(=O)CCc2cc(OC)c(OC)c(OC)c2)cc1,–,–,–,–,–,–,·,·
COc1ccc(C2c3ccc(O)cc3Oc3ncn(CCN4CCOCC4)c(=N)c32)cc1OC (configuration not stated),–,–,–,–,–,–,·,·
CCc1cc(-c2nnn(CCC3COCCO3)c2C(C)(C)O)ccc1-c1cn(CCc2c[nH]c3ccccc23)nn1 (configuration not stated),–,·,·,·,·,·,·,·
Cc1cccc(NC(=O)c2cc(-c3ccc(C)s3)nc3ccccc23)n1,–,–,73,–,–,–,59,83
COC(=O)c1cc(=O)n(-c2ccccc2)c(=Nc2ccccc2)s1,–,–,–,–,–,–,·,·
CC(=O)N1CCN(C(=O)CSc2nc3c(cnn3-c3ccccc3)c(=O)[nH]2)CC1,–,–,–,–,–,–,·,·
C[C@]12c3[nH]c4cc(-c5ccco5)ccc4c3CCN1C(=O)[C@@H](CC(=O)NCc1cccc(C(F)(F)F)c1)C[C@@H]2C(=O)N1CCCCC1,–,·,85,·,·,·,–,·
CCS(=O)(=O)c1ncc(Cl)c(C(=O)Nc2ccc(S(=O)(=O)N3CCCC(C)C3)cc2)n1 (configuration not stated),–,105.5,99.3,–,–,118.1,99.2,51.2
Cc1cc(NC(=O)c2ccc(F)c(S(=O)(=O)N3CCCCC3)c2)no1,–,·,–,–,–,·,·,·
COc1ccc(-c2cc3c(=O)n(CC(=O)Nc4ccc(C(C)=O)cc4)ncn3n2)cc1,–,–,57.7,–,–,–,–,105.2
COc1ccc(S(=O)(=O)C(C#N)c2nc3ccccc3nc2N2CCCC(C)C2)cc1 (configuration not stated),–,–,–,–,–,–,·,·
CCC(=O)NC(c1ccc(OC)cc1)c1c(O)ccc2ccccc12 (configuration not stated),–,–,63,–,–,–,62,71
CCC1CCCCN1S(=O)(=O)c1ccc(NC(=O)c2nc(S(C)(=O)=O)ncc2Cl)cc1 (configuration not stated),–,107.9,97.5,50.6,–,114.7,100.2,–
CC(C)COc1ccc(C(=O)Nc2sc3c(c2C(=O)O)CC(C)(C)OC3)cc1,–,–,51,–,–,·,47,82
O=C(O)c1ccccc1NC(=O)C(c1ccccc1)c1ccccc1,–,·,–,–,–,–,·,·
CCn1ccnc1CC1COc2ccccc2O1 (configuration not stated),–,–,–,·,·,–,·,·
COc1ccc(-c2nn(-c3ccccc3)cc2C(=O)N2CCOCC2)cc1,–,·,–,–,–,·,·,·
CC(C)n1c(/C=C/[C@@H](O)C[C@@H](O)CC(=O)O)c(-c2ccc(F)cc2)c2ccccc21,–,–,59,–,–,–,50,108
Cc1ccc(S(=O)(=O)N(C)C)cc1NC(=O)CN1C(=O)NC(Cc2ccccc2)C1=O (configuration not stated),–,–,–,–,·,–,·,·
CCOc1ccc(C)cc1S(=O)(=O)n1cnc2ccccc21,–,·,51.6,–,–,–,60.7,44.7
Cc1ccc(Cn2ncc(Cl)c(Cl)c2=O)cc1,–,–,80.4,–,–,–,50.9,–
O=C(NCCCN1CCCCCC1)c1cc2c(=O)oc3ccccc3c2s1,–,–,–,–,–,–,·,·
Cc1ccccc1C(=O)N1CCN(c2ccc(NC(=O)c3cccc(OC(C)C)c3)cc2)CC1,–,–,53,–,–,–,45,55
N#Cc1c(C(F)(F)F)cc(-c2ccccc2Cl)[nH]c1=O,–,–,–,–,–,–,·,·

# Compound activity from PubChem BioAssay.
